Key:
Assay in all cases: log2 ratio of Biotin-Ahx-Ub-VS probe labelling (fragment/DMSO); higher = less target engagement (more negative = stronger competition), active = hit call of the paper (q ≤ 0.05, log2 ratio ≤ -1)
Conditions in all cases: compound concentration: 200 uM; treatment time: 3 h
USP42 = target: T1, USP42 (UniProt Q9H9J4)
T1 sequence (whole entry): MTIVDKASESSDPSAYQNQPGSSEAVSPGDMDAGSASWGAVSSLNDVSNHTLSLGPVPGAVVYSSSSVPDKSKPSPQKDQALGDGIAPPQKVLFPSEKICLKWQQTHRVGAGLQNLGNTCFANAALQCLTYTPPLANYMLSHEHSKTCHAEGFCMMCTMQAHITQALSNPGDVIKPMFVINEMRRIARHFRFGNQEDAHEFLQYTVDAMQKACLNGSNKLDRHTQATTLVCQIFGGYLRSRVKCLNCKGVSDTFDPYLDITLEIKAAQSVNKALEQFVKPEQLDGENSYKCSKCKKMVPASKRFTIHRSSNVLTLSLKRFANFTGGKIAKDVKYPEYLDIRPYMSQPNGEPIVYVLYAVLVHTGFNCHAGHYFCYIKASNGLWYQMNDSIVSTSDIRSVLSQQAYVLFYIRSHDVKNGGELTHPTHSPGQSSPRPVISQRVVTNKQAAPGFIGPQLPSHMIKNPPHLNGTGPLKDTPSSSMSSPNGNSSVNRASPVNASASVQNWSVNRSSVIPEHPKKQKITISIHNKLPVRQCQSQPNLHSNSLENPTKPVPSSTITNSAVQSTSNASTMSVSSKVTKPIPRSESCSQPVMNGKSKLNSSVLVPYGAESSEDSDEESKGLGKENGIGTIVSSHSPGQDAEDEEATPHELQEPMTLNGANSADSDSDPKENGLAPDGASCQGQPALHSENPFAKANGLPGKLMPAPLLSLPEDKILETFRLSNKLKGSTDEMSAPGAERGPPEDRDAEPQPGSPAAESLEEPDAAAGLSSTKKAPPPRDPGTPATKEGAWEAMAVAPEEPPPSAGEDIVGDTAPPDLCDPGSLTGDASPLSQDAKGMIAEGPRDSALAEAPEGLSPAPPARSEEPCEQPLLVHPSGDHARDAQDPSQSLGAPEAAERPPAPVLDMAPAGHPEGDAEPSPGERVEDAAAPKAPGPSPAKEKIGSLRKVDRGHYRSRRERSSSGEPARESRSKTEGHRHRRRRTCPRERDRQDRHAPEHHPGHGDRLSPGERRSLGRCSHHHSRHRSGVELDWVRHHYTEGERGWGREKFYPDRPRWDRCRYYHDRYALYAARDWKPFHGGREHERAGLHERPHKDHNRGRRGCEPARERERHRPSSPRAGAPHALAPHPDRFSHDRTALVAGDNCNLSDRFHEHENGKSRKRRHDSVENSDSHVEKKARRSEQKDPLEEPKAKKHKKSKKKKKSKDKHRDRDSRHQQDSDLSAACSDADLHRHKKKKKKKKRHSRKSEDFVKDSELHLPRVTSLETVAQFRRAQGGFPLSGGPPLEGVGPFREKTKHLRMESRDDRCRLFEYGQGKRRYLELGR
Summary of the method: (§1)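 Labelled DUBs from HEK293T lysate were NeutrAvidin-enriched, digested with LysC and trypsin, and run by diaPASEF LC-MS/MS. Before that, each 495 µg sample in Tris/CHAPS/IGEPAL buffer with protease inhibitors was treated in triplicate with fragment at 200 µM or vehicle for 3 h, then with Biotin-Ahx-Ub-VS at 0.5 µM final for 1 h. Values are average log2 ratios of fragment over vehicle by unpaired t-test, based on global-median-normalised Spectronaut label-free quantities from proteins with ≥2 unique peptides.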

USP46 = USP46 (UniProt P62068)
USP46, sequence (P62068 whole entry): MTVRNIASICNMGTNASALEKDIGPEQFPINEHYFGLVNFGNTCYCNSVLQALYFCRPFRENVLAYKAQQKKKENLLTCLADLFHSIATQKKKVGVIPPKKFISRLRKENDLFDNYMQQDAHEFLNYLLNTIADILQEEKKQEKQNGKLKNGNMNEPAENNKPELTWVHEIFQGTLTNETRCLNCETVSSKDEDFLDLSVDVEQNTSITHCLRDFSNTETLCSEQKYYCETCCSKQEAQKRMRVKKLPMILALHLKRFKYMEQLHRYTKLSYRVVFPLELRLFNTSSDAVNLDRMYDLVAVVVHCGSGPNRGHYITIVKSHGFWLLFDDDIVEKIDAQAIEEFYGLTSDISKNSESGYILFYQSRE
Summary of the method: as §1

USP47 = target: T2, USP47 (UniProt Q96K76)
T2 sequence (whole entry): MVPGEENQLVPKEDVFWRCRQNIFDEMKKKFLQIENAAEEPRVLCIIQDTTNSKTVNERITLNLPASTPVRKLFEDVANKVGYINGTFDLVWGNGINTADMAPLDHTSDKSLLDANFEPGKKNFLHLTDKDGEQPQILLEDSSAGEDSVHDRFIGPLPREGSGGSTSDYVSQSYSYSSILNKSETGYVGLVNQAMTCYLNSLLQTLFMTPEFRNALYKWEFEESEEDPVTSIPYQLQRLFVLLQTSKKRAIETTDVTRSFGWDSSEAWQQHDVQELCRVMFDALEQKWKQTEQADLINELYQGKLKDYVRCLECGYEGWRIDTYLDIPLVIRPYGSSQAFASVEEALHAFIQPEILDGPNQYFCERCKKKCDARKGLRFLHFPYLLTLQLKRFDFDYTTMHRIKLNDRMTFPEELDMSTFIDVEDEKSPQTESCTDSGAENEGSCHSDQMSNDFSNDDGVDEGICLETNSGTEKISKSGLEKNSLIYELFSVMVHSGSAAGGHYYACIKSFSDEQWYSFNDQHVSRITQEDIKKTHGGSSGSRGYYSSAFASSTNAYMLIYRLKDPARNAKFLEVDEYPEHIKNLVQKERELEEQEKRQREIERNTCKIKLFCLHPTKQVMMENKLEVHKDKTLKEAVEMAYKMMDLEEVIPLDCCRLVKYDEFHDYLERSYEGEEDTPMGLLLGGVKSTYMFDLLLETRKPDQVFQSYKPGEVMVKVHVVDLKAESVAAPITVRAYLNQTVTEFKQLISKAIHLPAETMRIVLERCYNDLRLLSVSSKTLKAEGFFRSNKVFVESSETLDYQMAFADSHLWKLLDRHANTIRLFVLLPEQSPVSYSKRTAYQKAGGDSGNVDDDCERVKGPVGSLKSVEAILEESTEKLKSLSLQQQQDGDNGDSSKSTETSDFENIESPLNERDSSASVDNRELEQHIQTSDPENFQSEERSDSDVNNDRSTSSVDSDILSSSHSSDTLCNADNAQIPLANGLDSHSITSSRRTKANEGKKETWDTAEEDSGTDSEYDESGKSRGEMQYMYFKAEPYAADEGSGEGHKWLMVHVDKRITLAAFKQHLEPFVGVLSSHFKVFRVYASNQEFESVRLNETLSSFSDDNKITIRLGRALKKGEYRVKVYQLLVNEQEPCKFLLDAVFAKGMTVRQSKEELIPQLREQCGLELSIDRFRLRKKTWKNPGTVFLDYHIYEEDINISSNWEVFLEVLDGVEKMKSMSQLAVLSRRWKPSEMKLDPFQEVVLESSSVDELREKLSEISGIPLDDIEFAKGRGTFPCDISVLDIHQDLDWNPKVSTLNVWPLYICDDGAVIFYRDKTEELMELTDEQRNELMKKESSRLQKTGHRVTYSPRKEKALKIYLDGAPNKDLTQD
Summary of the method: as §1

USP48 = target: T3, USP48 (UniProt Q86UV5)
T3 sequence (whole entry): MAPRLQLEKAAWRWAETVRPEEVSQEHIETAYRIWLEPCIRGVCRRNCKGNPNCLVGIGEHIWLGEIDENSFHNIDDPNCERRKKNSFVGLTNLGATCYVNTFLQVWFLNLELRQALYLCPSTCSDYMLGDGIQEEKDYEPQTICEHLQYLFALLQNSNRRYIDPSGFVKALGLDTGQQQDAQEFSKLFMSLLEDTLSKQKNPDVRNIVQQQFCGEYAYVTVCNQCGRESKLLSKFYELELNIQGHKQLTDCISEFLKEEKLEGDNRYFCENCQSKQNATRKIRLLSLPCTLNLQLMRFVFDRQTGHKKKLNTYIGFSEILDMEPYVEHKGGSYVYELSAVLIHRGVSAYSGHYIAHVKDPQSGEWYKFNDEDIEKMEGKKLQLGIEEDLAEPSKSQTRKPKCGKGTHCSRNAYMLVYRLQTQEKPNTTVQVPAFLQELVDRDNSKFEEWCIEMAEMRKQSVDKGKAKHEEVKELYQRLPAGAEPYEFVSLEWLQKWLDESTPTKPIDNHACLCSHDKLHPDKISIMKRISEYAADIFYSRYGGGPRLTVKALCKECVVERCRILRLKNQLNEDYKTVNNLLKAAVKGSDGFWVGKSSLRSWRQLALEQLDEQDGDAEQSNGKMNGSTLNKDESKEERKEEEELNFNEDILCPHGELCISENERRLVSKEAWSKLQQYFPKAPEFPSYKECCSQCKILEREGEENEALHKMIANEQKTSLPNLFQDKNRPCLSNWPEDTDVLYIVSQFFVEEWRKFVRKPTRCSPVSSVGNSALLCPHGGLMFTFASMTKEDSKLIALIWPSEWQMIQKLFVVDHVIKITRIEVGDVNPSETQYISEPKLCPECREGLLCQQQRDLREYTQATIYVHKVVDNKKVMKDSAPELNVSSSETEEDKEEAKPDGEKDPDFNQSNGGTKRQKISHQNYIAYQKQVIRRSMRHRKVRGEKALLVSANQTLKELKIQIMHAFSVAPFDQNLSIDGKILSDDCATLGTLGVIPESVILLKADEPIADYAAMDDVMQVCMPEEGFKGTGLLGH
Summary of the method: as §1

USP5 = target: T4, USP5 (UniProt P45974)
T4 sequence (whole entry): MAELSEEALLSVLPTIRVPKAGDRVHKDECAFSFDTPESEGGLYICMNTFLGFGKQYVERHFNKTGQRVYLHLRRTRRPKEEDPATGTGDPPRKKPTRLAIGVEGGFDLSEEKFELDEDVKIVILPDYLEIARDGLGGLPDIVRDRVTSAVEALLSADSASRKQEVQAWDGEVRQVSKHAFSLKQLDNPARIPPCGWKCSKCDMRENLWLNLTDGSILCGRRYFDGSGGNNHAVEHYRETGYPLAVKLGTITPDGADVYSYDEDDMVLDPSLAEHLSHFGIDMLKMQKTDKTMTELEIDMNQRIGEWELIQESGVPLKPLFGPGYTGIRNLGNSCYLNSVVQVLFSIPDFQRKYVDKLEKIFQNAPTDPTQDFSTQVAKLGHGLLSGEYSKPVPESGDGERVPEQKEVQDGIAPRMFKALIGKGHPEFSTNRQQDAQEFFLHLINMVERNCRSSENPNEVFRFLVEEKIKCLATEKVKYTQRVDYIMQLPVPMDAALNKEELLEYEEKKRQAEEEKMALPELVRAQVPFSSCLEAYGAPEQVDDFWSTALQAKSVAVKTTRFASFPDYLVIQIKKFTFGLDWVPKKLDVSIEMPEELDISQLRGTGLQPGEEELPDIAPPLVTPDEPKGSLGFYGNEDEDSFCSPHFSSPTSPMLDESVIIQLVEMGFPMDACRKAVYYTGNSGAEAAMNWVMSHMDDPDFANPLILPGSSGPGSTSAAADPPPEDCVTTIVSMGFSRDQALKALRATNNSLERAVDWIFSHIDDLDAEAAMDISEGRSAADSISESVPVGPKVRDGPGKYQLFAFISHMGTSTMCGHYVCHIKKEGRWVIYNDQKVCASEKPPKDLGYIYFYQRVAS
Summary of the method: as §1

USP54 = USP54 (UniProt Q70EL1)
USP54, sequence (Q70EL1 whole entry): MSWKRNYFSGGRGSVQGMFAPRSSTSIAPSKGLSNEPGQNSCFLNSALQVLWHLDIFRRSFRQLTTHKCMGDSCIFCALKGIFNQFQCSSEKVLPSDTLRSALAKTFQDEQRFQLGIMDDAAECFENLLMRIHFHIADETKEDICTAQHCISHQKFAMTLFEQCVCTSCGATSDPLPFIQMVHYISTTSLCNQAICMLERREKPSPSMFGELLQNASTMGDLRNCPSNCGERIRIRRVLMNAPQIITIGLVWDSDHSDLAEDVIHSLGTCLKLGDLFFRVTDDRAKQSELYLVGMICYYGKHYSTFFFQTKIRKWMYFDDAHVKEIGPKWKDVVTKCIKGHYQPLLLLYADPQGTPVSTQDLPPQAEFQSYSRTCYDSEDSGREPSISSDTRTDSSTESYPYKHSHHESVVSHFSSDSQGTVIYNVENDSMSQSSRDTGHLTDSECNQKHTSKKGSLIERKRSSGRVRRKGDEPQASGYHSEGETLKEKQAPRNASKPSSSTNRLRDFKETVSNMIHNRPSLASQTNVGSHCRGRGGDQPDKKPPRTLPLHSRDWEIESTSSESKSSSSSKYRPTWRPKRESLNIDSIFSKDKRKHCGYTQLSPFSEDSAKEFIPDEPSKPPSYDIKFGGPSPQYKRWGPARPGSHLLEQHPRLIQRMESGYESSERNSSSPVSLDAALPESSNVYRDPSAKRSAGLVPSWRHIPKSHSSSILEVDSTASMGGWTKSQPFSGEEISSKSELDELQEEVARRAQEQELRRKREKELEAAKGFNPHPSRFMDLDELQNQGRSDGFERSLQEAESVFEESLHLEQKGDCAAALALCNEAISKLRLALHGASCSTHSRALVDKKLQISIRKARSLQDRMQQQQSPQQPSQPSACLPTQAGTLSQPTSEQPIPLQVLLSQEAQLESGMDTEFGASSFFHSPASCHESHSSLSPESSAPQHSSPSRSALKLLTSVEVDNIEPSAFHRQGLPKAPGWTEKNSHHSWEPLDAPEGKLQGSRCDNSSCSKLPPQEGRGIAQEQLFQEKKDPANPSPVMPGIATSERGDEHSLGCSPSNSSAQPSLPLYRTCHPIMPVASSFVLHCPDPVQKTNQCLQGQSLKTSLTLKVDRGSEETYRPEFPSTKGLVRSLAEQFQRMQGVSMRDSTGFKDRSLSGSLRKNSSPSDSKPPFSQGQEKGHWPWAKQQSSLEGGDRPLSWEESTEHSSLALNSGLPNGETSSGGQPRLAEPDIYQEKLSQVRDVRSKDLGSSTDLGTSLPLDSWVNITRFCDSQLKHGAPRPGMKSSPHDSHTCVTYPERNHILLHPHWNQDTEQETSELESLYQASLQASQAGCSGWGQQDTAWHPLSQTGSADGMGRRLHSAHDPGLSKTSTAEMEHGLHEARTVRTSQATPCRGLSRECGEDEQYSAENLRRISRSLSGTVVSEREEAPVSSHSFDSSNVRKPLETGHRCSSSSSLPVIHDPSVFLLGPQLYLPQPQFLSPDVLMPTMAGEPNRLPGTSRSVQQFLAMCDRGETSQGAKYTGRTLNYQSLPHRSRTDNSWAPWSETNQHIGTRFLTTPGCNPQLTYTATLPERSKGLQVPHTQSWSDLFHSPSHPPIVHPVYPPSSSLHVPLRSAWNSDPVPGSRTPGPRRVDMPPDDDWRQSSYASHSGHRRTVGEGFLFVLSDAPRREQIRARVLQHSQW
Summary of the method: as §1

USP7 = USP7 (UniProt Q93009)
USP7, sequence (Q93009 whole entry, looked up): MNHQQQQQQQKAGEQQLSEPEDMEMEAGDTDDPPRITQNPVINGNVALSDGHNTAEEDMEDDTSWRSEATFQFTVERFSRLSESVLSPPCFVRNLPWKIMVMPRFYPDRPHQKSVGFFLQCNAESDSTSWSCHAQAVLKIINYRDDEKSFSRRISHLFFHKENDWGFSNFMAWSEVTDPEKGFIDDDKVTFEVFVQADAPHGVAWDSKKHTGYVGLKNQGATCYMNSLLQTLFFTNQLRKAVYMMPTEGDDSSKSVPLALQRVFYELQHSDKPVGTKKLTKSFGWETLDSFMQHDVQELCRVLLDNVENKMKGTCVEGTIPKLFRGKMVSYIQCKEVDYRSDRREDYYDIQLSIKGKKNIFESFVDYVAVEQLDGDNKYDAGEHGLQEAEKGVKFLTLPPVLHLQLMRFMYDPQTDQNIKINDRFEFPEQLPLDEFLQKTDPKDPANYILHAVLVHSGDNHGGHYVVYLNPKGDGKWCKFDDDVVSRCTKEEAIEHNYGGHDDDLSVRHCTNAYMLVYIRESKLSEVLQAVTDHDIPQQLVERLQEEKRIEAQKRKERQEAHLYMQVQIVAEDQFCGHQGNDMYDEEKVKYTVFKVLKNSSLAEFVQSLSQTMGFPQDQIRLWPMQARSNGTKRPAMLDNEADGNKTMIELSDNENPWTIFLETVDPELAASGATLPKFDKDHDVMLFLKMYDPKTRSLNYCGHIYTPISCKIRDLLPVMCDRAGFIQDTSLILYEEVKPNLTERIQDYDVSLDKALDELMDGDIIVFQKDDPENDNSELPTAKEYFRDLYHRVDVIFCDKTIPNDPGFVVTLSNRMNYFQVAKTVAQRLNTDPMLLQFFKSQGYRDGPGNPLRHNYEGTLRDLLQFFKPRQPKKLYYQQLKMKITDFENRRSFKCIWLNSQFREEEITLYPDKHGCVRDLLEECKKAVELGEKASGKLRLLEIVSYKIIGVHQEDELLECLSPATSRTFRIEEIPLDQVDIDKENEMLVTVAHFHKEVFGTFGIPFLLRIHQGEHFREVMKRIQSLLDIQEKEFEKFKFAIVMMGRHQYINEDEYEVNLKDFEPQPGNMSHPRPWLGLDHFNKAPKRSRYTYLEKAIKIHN
Summary of the method: as §1

USP8 = target: T5, USP8 (UniProt P40818)
T5 sequence (whole entry): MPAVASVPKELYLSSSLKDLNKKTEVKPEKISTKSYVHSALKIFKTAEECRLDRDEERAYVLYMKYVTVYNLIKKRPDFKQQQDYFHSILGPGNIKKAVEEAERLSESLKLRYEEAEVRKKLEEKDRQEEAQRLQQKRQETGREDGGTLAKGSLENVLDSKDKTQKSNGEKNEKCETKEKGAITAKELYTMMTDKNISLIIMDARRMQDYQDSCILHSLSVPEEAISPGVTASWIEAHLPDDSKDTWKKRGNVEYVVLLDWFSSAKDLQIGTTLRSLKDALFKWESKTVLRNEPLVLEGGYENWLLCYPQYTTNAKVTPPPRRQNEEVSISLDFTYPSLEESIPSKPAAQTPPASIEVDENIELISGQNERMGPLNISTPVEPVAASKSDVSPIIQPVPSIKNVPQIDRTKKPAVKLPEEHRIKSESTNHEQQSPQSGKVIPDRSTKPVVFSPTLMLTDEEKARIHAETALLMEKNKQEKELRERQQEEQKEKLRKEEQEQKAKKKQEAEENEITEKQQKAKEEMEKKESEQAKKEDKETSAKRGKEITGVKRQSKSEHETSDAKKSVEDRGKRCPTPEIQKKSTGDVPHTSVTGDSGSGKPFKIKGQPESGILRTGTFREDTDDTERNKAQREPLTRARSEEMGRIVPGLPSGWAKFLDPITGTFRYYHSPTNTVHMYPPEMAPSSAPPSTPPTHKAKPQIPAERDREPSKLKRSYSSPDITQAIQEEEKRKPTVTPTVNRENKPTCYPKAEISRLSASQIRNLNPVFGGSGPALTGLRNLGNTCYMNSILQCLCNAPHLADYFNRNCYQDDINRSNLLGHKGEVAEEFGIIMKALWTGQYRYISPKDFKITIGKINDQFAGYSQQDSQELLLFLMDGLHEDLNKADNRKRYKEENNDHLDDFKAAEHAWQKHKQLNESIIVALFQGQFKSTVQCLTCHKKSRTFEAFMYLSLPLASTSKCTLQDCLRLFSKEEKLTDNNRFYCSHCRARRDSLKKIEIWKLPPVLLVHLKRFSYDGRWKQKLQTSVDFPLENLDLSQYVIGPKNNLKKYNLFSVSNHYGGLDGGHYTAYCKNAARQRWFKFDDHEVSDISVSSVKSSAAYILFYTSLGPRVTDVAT
Summary of the method: as §1

USP9X = USP9X (UniProt Q93008)
Summary of the method: as §1

UniProt O00487 = target: UniProt O00487
UniProt O00487, sequence (O00487 whole entry): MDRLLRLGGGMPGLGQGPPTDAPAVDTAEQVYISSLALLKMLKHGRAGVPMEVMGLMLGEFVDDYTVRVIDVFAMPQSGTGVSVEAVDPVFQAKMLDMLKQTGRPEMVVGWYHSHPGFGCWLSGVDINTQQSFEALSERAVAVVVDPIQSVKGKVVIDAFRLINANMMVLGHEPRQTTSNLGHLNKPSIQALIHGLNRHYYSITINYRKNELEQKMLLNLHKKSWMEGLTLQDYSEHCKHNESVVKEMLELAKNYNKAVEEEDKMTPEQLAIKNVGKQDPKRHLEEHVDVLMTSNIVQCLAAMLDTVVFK
Summary of the method: as §1

Measured: log2 ratio of Biotin-Ahx-Ub-VS probe labelling

Cc1nc(CC2CCN(C(=O)CCl)CC2)no1
inactive: USP42 0.631 | USP46 -0.332 | USP47 -0.726 | USP48 -0.576 | USP5 -0.492 | USP54 0.803 | USP7 -0.904 | USP8 -0.755 | USP9X -0.815 | UniProt O00487 -0.084
